# From PubChem BioAssay AID1159580 (chemical genetic matrix, 2015)
# Among all 5,500 compounds or so, about 2,000 (36%) were called active. About 18% were inconclusive and are not listed. The list shows a part of the results. Values without a mark were called inactive. Cut-off read from the data, not from the text of the source: active = normalized growth mostly below about 0.91 (no sharp cut-off); inconclusive = no clear call, values can overlap the other calls; inactive = mostly above about 0.92.
# Assay: chemical genetic growth profiling, strain panel (AID 1159580);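 note: tested at 20 µM; growth read once vehicle control cultures reached saturation at 30 °C; 1 = growth at the plate median or of vehicle wells; lower values mean less growth of the strain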
# Details: S. cerevisiae deletion strains, growth OD
structure (smiles),measurement,setting,value
C[C@H]1C[C@@H](O)[C@]2(O)[C@@]13CC(=O)OC[C@@]2(C)[C@](C)(O)C(=O)C3,normalized growth,"locus YAL021C, strain ccr4, hits give low values",1.02
same,normalized growth,"locus YAL026C, strain drs2, hits give low values",1.04
same,normalized growth,"locus YAL030W, strain snc1, hits give low values",1.02
same,normalized growth,"locus YBL061C, strain skt5, hits give low values",1.02
same,normalized growth,"locus YBR009C, strain hhf1, hits give low values",1.02
same,normalized growth,"locus YBR023C, strain chs3, hits give low values",1.03
same,normalized growth,"locus YBR171W, strain sec66, hits give low values",1.03
same,normalized growth,"locus YBR231C, strain swc5, hits give low values",1.03
same,normalized growth,"locus YBR279W, strain paf1, hits give low values",1.03
same,normalized growth,"locus YCL011C, strain gbp2, hits give low values",1.02
same,normalized growth,"locus YCL016C, strain dcc1, hits give low values",1.02
same,normalized growth,"locus YCL061C, strain MRC1, hits give low values",1.02
same,normalized growth,"locus YCL069W, strain vba3, hits give low values",1.02
same,normalized growth,"locus YCR088W, strain abp1, hits give low values",1.02
same,normalized growth,"locus YDL005C, strain med2, hits give low values",1.03
same,normalized growth,"locus YDL040C, strain nat1, hits give low values",1.02
same,normalized growth,"locus YDR001C, strain nth1, hits give low values",1.02
same,normalized growth,"locus YDR069C, strain doa4, hits give low values",1.04
same,normalized growth,"locus YDR137W, strain rgp1, hits give low values",1.03
same,normalized growth,"locus YDR159W, strain sac3, hits give low values",1.05
same,normalized growth,"locus YDR195W, strain ref2",1.02
same,normalized growth,"locus YDR297W, strain sur2, hits give low values",1.03
same,normalized growth,"locus YDR334W, strain swr1, hits give low values",1.03
same,normalized growth,"locus YDR335W, strain msn5, hits give low values",1.03
same,normalized growth,"locus YDR392W, strain spt3, hits give low values",0.974
same,normalized growth,"locus YEL003W, strain gim4, hits give low values",1.04
same,normalized growth,"locus YEL037C, strain rad23, hits give low values",1.03
same,normalized growth,"locus YEL061C, strain CIN8 (second series), hits give low values",1.03
same,normalized growth,"locus YER015W, strain faa2, hits give low values",1.02
same,normalized growth,"locus YER016W, strain bim1, hits give low values",1.02
same,normalized growth,"locus YER111C, strain swi4, hits give low values",1.04
same,normalized growth,"locus YER155C, strain BEM2 (second series), hits give low values",1.05
same,normalized growth,"locus YFR010W, strain ubp6, hits give low values",1.03
same,normalized growth,"locus YGL167C, strain pmr1, hits give low values",1.02
same,normalized growth,"locus YGL173C, strain kem1, hits give low values",1.02
same,normalized growth,"locus YGL227W, strain vid30, hits give low values",1.03
same,normalized growth,"locus YGL240W, strain doc1, hits give low values",1.02
same,normalized growth,"locus YGL253W, strain hxk2, hits give low values",1.03
same,normalized growth,"locus YHR013C, strain ard1, hits give low values",1.04
same,normalized growth,"locus YHR027C, strain rpn1, hits give low values",1.02
same,normalized growth,"locus YHR030C, strain SLT2, hits give low values",1.08
same,normalized growth,"locus YHR079C, strain IRE1, hits give low values",1.05
same,normalized growth,"locus YHR142W, strain chs7, hits give low values",1.04
same,normalized growth,"locus YJL092W, strain hpr5, hits give low values",1.03
same,normalized growth,"locus YJL095W, strain BCK1 (second series), hits give low values",1.03
same,normalized growth,"locus YJL095W, strain BCK1, hits give low values",1.05
same,normalized growth,"locus YJL115W, strain asf1, hits give low values",1.05
same,normalized growth,"locus YJL129C, strain trk1, hits give low values",1.06
same,normalized growth,"locus YJL154C, strain vps35, hits give low values",1.01
same,normalized growth,"locus YJL164C, strain tpk1, hits give low values",1.02
same,normalized growth,"locus YJL166W, strain qcr8, hits give low values",1.02
same,normalized growth,"locus YJL187C, strain SWE1, hits give low values",1.02
same,normalized growth,"locus YJR066W, strain TOR1, hits give low values",0.995
same,normalized growth,"locus YKL160W, strain elf1, hits give low values",1.02
same,normalized growth,"locus YKR026C, strain gcn3, hits give low values",1
same,normalized growth,"locus YKR091W, strain srl3, hits give low values",1.02
same,normalized growth,"locus YLL001W, strain dnm1, hits give low values",1.02
same,normalized growth,"locus YLL026W, hits give low values",1.03
same,normalized growth,"locus YLL041C, strain sdh2, hits give low values",1.02
same,normalized growth,"locus YLR027C, strain aat2, hits give low values",1.02
same,normalized growth,"locus YLR113W, strain HOG1, hits give low values",1.07
same,normalized growth,"locus YLR221C, strain rsa3, hits give low values",1.03
same,normalized growth,"locus YLR258W, strain gsy2, hits give low values",1.02
same,normalized growth,"locus YLR262C, strain YPT6 (second series), hits give low values",1.03
same,normalized growth,"locus YLR320W, strain mms22, hits give low values",1.03
same,normalized growth,"locus YLR342W, strain FKS1, hits give low values",1.03
same,normalized growth,"locus YLR357W, strain rsc2, hits give low values",1.07
same,normalized growth,"locus YLR370C, strain arc18, hits give low values",1.02
same,normalized growth,"locus YLR384C, strain iki3, hits give low values",1.02
same,normalized growth,"locus YML120C, strain ndi1, hits give low values",1.01
same,normalized growth,"locus YMR058W, strain fet3, hits give low values",1.03
same,normalized growth,"locus YMR125W, strain sto1, hits give low values",1.05
same,normalized growth,"locus YMR129W, hits give low values",1.02
same,normalized growth,"locus YMR205C, strain PFK2, hits give low values",1.04
same,normalized growth,"locus YMR231W, strain pep5, hits give low values",1.03
same,normalized growth,"locus YNL071W, strain lat1, hits give low values",1.03
same,normalized growth,"locus YNL183C, strain NPR1, hits give low values",0.984
same,normalized growth,"locus YNL209W, strain ssb2, hits give low values",1.02
same,normalized growth,"locus YNL248C, strain rpa49, hits give low values",1.03
same,normalized growth,"locus YNL322C, strain KRE1 (second series), hits give low values",1.02
same,normalized growth,"locus YNR049C, strain mso1, hits give low values",1.03
same,normalized growth,"locus YOR001W, strain rrp6, hits give low values",1.03
same,normalized growth,"locus YOR070C, strain gyp1, hits give low values",1.02
same,normalized growth,"locus YOR080W, strain dia2, hits give low values",1.03
same,normalized growth,"locus YOR083W, strain WHI5, hits give low values",1.01
same,normalized growth,"locus YOR106W, strain vam3, hits give low values",1.02
same,normalized growth,"locus YOR231W, strain MKK1, hits give low values",1.06
same,normalized growth,"locus YOR265W, strain rbl2, hits give low values",1.02
same,normalized growth,"locus YOR270C, strain vph1, hits give low values",1.09
same,normalized growth,"locus YOR290C, strain snf2, hits give low values",0.993
same,normalized growth,"locus YPL051W, strain arl3, hits give low values",1.02
same,normalized growth,"locus YPL078C, strain atp4, hits give low values",1.03
same,normalized growth,"locus YPL106C, strain sse1, hits give low values",1.02
same,normalized growth,"locus YPL240C, strain hsp82, hits give low values",1.03
same,normalized growth,"locus YPL256C, strain CLN2, hits give low values",1.05
Cc1nc(-c2ccc(-c3ccc(C(=O)N4CCc5cc6c(cc54)C4(CCN(C)CC4)CO6)cc3)c(C)c2)no1,normalized growth,"locus YAL040C, strain CLN3, hits give low values",0.967
same,normalized growth,"locus YCL061C, strain MRC1 (second series), hits give low values",0.902 (active)
same,normalized growth,"locus YDR363W, strain ESC2, hits give low values",0.991
same,normalized growth,"locus YER002W, strain NOP16, hits give low values",0.991
same,normalized growth,"locus YJR075W, strain HOC1, hits give low values",0.898 (active)
same,normalized growth,"locus YMR263W, strain SAP30, hits give low values",1
same,normalized growth,"locus YNL175C, strain NOP13, hits give low values",0.964
same,normalized growth,"locus YNL197C, strain WHI3, hits give low values",0.989
same,normalized growth,"locus YNL224C, strain SQS1, hits give low values",0.961
same,normalized growth,"locus YNL322C, strain KRE1, hits give low values",0.64 (active)
same,normalized growth,"locus YOR083W, strain WHI5 (second series), hits give low values",0.677 (active)
same,normalized growth,"locus YPL055C, strain LGE1, hits give low values",1.04
same,normalized growth,"locus YPL241C, strain CIN2, hits give low values",0.907 (active)
